Data reported in PubChem BioAssay AID1159580 (chemical genetic matrix, 2015).
Out of some 5,500 compounds screened, about 2,000 (36%) were called active. Another 18% or so got no clear call; they are omitted. Cut-off read from the data, not from the text of the source: active = normalized growth mostly below about 0.91 (no sharp cut-off); inconclusive = no clear call, values can overlap the other calls; inactive = mostly above about 0.92. The list shows a part of the results.

Experiment: chemical genetic growth profiling, strain panel (AID 1159580);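 note: tested at 20 µM; growth read once vehicle control cultures reached saturation at 30 °C; 1 = growth at the plate median or of vehicle wells; lower values mean less growth of the strain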
Settings: growth OD

Measured: normalized growth

Cc1ccccc1N1C(=O)c2cc(S(N)(=O)=O)c(Cl)cc2NC1C (stereo not drawn)
inactive: S. cerevisiae deletion strains, locus YKL009W, strain mrt4, stronger effect = lower value 1.01 | S. cerevisiae deletion strains, locus YKL068W, stronger effect = lower value 0.982 | S. cerevisiae deletion strains, locus YKL085W, strain MDH1 (second series), stronger effect = lower value 1.03 | S. cerevisiae deletion strains, locus YKL085W, strain MDH1, stronger effect = lower value 1.03 | S. cerevisiae deletion strains, locus YKL160W, strain elf1, stronger effect = lower value 0.969 | S. cerevisiae deletion strains, locus YKL190W, strain CNB1, stronger effect = lower value 0.994 | S. cerevisiae deletion strains, locus YKR001C, strain vps1, stronger effect = lower value 0.988 | S. cerevisiae deletion strains, locus YKR026C, strain gcn3, stronger effect = lower value 0.94 | S. cerevisiae deletion strains, locus YKR091W, strain srl3, stronger effect = lower value 0.984 | S. cerevisiae deletion strains, locus YLL001W, strain dnm1, stronger effect = lower value 0.969 | S. cerevisiae deletion strains, locus YLL026W, stronger effect = lower value 1 | S. cerevisiae deletion strains, locus YLL041C, strain sdh2, stronger effect = lower value 0.988 | S. cerevisiae deletion strains, locus YLR027C, strain aat2, stronger effect = lower value 0.987 | S. cerevisiae deletion strains, locus YLR039C, strain RIC1, stronger effect = lower value 0.974 | S. cerevisiae deletion strains, locus YLR058C, strain SHM2, stronger effect = lower value 0.987 | S. cerevisiae deletion strains, locus YLR102C, strain apc9, stronger effect = lower value 0.989 | S. cerevisiae deletion strains, locus YLR113W, strain HOG1, stronger effect = lower value 0.985 | S. cerevisiae deletion strains, locus YLR221C, strain rsa3, stronger effect = lower value 0.986 | S. cerevisiae deletion strains, locus YLR258W, strain gsy2, stronger effect = lower value 0.969 | S. cerevisiae deletion strains, locus YLR262C, strain YPT6 (second series), stronger effect = lower value 0.96 | S. cerevisiae deletion strains, locus YLR262C, strain YPT6, stronger effect = lower value 1.01 | S. cerevisiae deletion strains, locus YLR268W, strain sec22, stronger effect = lower value 0.995 | S. cerevisiae deletion strains, locus YLR320W, strain mms22, stronger effect = lower value 1.04 | S. cerevisiae deletion strains, locus YLR330W, strain CHS5, stronger effect = lower value 0.99 | S. cerevisiae deletion strains, locus YLR342W, strain FKS1 (second series), stronger effect = lower value 0.971 | S. cerevisiae deletion strains, locus YLR342W, strain FKS1, stronger effect = lower value 0.983 | S. cerevisiae deletion strains, locus YLR357W, strain rsc2, stronger effect = lower value 0.949 | S. cerevisiae deletion strains, locus YLR370C, strain arc18, stronger effect = lower value 0.98 | S. cerevisiae deletion strains, locus YLR371W, strain rom2, stronger effect = lower value 0.993 | S. cerevisiae deletion strains, locus YLR384C, strain iki3, stronger effect = lower value 0.961 | S. cerevisiae deletion strains, locus YLR418C, strain cdc73, stronger effect = lower value 0.98 | S. cerevisiae deletion strains, locus YML016C, strain PPZ1, stronger effect = lower value 0.985 | S. cerevisiae deletion strains, locus YML032C, strain rad52, stronger effect = lower value 0.994 | S. cerevisiae deletion strains, locus YML120C, strain ndi1, stronger effect = lower value 1 | S. cerevisiae deletion strains, locus YML124C, strain tub3, stronger effect = lower value 0.978 | S. cerevisiae deletion strains, locus YMR058W, strain fet3, stronger effect = lower value 0.988 | S. cerevisiae deletion strains, locus YMR078C, strain ctf18, stronger effect = lower value 0.984 | S. cerevisiae deletion strains, locus YMR125W, strain sto1, stronger effect = lower value 0.921 | S. cerevisiae deletion strains, locus YMR129W, stronger effect = lower value 0.997 | S. cerevisiae deletion strains, locus YMR205C, strain PFK2, stronger effect = lower value 0.982 | S. cerevisiae deletion strains, locus YMR223W, strain ubp8, stronger effect = lower value 0.993 | S. cerevisiae deletion strains, locus YMR231W, strain pep5, stronger effect = lower value 0.974 | S. cerevisiae deletion strains, locus YMR263W, strain SAP30, stronger effect = lower value 1.01 | S. cerevisiae deletion strains, locus YMR307W, strain GAS1, stronger effect = lower value 0.888 | S. cerevisiae deletion strains, locus YNL067W, strain RPL9B, stronger effect = lower value 1.01 | S. cerevisiae deletion strains, locus YNL071W, strain lat1, stronger effect = lower value 1.01 | S. cerevisiae deletion strains, locus YNL128W, strain TEP1, stronger effect = lower value 0.97 | S. cerevisiae deletion strains, locus YNL183C, strain NPR1, stronger effect = lower value 0.93 | S. cerevisiae deletion strains, locus YNL209W, strain ssb2, stronger effect = lower value 0.994 | S. cerevisiae deletion strains, locus YNL233W, strain BNI4, stronger effect = lower value 1.01 | S. cerevisiae deletion strains, locus YNL248C, strain rpa49, stronger effect = lower value 0.909 | S. cerevisiae deletion strains, locus YNL250W, strain rad50, stronger effect = lower value 0.98 | S. cerevisiae deletion strains, locus YNL271C, strain bni1, stronger effect = lower value 0.983 | S. cerevisiae deletion strains, locus YNL298W, strain CLA4, stronger effect = lower value 0.996 | S. cerevisiae deletion strains, locus YNL307C, strain MCK1, stronger effect = lower value 0.996 | S. cerevisiae deletion strains, locus YNL322C, strain KRE1 (second series), stronger effect = lower value 0.98 | S. cerevisiae deletion strains, locus YNR049C, strain mso1, stronger effect = lower value 0.992 | S. cerevisiae deletion strains, locus YNR052C, strain pop2, stronger effect = lower value 0.995 | S. cerevisiae deletion strains, locus YOL006C, strain TOP1, stronger effect = lower value 0.997 | S. cerevisiae deletion strains, locus YOL012C, strain htz1 0.785 | S. cerevisiae deletion strains, locus YOL147C, strain pex11, stronger effect = lower value 0.987 | S. cerevisiae deletion strains, locus YOR001W, strain rrp6, stronger effect = lower value 0.957 | S. cerevisiae deletion strains, locus YOR061W, strain CKA2, stronger effect = lower value 0.993 | S. cerevisiae deletion strains, locus YOR069W, strain VPS5, stronger effect = lower value 0.986 | S. cerevisiae deletion strains, locus YOR070C, strain gyp1, stronger effect = lower value 0.999 | S. cerevisiae deletion strains, locus YOR080W, strain dia2, stronger effect = lower value 0.961 | S. cerevisiae deletion strains, locus YOR083W, strain WHI5, stronger effect = lower value 0.986 | S. cerevisiae deletion strains, locus YOR106W, strain vam3, stronger effect = lower value 0.957 | S. cerevisiae deletion strains, locus YOR136W, strain idh2, stronger effect = lower value 0.99 | S. cerevisiae deletion strains, locus YOR144C, strain elg1, stronger effect = lower value 0.987 | S. cerevisiae deletion strains, locus YOR184W, strain ser1, stronger effect = lower value 1.01 | S. cerevisiae deletion strains, locus YOR231W, strain MKK1, stronger effect = lower value 0.974 | S. cerevisiae deletion strains, locus YOR265W, strain rbl2, stronger effect = lower value 0.995 | S. cerevisiae deletion strains, locus YOR270C, strain vph1, stronger effect = lower value 0.938 | S. cerevisiae deletion strains, locus YOR290C, strain snf2, stronger effect = lower value 0.995 | S. cerevisiae deletion strains, locus YOR316C, strain cot1, stronger effect = lower value 0.983 | S. cerevisiae deletion strains, locus YPL051W, strain arl3, stronger effect = lower value 1.01 | S. cerevisiae deletion strains, locus YPL078C, strain atp4, stronger effect = lower value 0.957 | S. cerevisiae deletion strains, locus YPL106C, strain sse1, stronger effect = lower value 0.956 | S. cerevisiae deletion strains, locus YPL240C, strain hsp82, stronger effect = lower value 0.986 | S. cerevisiae deletion strains, locus YPL241C, strain CIN2, stronger effect = lower value 0.992 | S. cerevisiae deletion strains, locus YPL256C, strain CLN2, stronger effect = lower value 0.954 | S. cerevisiae deletion strains, locus YPR119W, strain clb2, stronger effect = lower value 0.987 | S. cerevisiae deletion strains, locus YPR141C, strain kar3, stronger effect = lower value 0.975 | S. cerevisiae deletion strains, locus YPR163C, strain tif3, stronger effect = lower value 0.981 | S. cerevisiae deletion strains, locus YPR167C, strain met16, stronger effect = lower value 0.992 | S. cerevisiae deletion strains, strain wtn01, stronger effect = lower value 0.991 | S. cerevisiae strains, strain wild type, stronger effect = lower value 0.943
